Hit rate of the full screen: of about 420,000 compounds, about 50,000 (12%) were called active. Where a call stands in place of a potency, no number is given. Not shown: some 26% with an inconclusive outcome. Calls follow the shape of the dose curve; as a rule, active = well fitted inhibition curve with a large enough effect; inconclusive = small, poorly fitted or top-dose-only effect; inactive = flat fitted curve, though single readings scatter. Only a selection was taken, and actives are over-represented in it overall.
assay: qHTS for Inhibitors of human tyrosyl-DNA phosphodiesterase 1 (TDP1): qHTS in cells in presence of CPT; conditions: chicken DT40 Tdp1-/-;hTDP1 cells + 20 nM CPT, ATP luminescence, 48 h; series mostly up to 46.2 µM; also: nearly all actives have a fitted effect of over 55% in size
Method in brief: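 Chicken DT40 Tdp1-/- cells complemented with human TDP1, 400 cells/well, exposed to compounds plus 20 nM camptothecin for at least 48 h at 37 C; viability read as ATP content by CellTiter-Glo luminescence.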
Potency is read from the fitted curve at half-maximal effect.

SMILES | Potency
Cc1ccc(N2C(=O)CC(N3CCSCC3)C2=O)c(C)c1 (stereo unspecified) | inactive
COc1ccc(-c2c(NC(=O)c3ccco3)oc3ccc(Cl)cc3c2=O)cc1 | inactive
Cc1cnc(NC(=O)CSc2nnc(C)s2)s1 | inactive
Cc1ccc(-c2nc(-c3ccncc3)no2)c(C)c1 | inactive
NS(=O)(=O)c1ccc(CCNC(=O)COC(=O)COc2cccc(C(F)(F)F)c2)cc1 | inactive
CCCC(=O)Nc1ncnc2c1ncn2[C@@H]1O[C@@H]2OP(=O)(O)OC[C@H]2[C@H]1OC(=O)CCC | inactive
COc1ccc(S(=O)(=O)N2CCSCC2)cc1 | inactive
CSCCC(NC(=O)c1ccco1)C(=O)Nc1cc(C)ccn1 (stereo unspecified) | inactive
CC(=O)c1cccc(NC(=O)N2CCCC2C(=O)NCCc2ccccc2)c1 (stereo unspecified) | inactive
CC1C(=O)N(Cc2ccccc2)c2ccccc2N1C(=O)c1ccccc1 (stereo unspecified) | 23.1 µM (active)
O=C(NC(Cc1ccc(O)cc1)C(=O)O)/C(=C/c1ccccc1)NC(=O)c1ccccc1 (stereo unspecified) | inactive
CN(C)C(=O)N1CCNCC1 | inactive
Cc1onc(-c2ccccc2)c1C(=O)N1CCOCC1 | inactive
CCCC/S(C)=N/S(=O)(=O)c1ccc(C)cc1 (stereo unspecified) | inactive
CCCCOc1ccc(C(C)(O)CCN2CCOCC2)cc1 (stereo unspecified) | inactive
O=C(Cc1ccccc1)Nc1ccc(NC(=O)c2cccnc2)cc1 | inactive
COc1ccc(S(=O)(=O)NCc2ccc(C(=O)N(C)Cc3ccco3)cc2)cc1 | inactive
CC(=O)Nc1cc(C(=O)NCc2ccc(F)cc2Cl)ccc1Sc1ccc(Cl)cc1 | 20.6 µM (active)
Nc1nnc(SCC(=O)NCC(=O)Nc2ccc(F)c(F)c2F)s1 | inactive
Cc1cc(F)ccc1S(=O)(=O)Nc1ccc(C(=O)N(C)Cc2ccco2)cc1 | inactive
O=C(Nc1c(C(=O)N2CCN(c3ccc(F)cc3)CC2)oc2ccccc12)c1ccco1 | 16.4 µM (active)
CC1CCN(C(=O)c2ccc3c(=O)n4c(nc3c2)CCCCC4)CC1 | inactive

SMILES | Potency
O=C1Cc2cc(S(=O)(=O)Nc3ccc(OC(F)(F)F)cc3)cc3c2N1CCC3 | 9.2 µM (active)
CSc1nc2nc(-c3cccc(C(F)(F)F)c3)ccn2n1 | inactive
CCC(=O)OCc1c(C(F)(F)F)nn(C)c1Oc1cccc(C(F)(F)F)c1 | inactive
O=C(Nc1cccc(C(F)(F)F)c1)c1cc(Br)cc(Br)c1O | 11.9 µM (active)
O=C(C1CCN(CC2CCCCC2)CC1)N1CCCC1 | inactive
CN(C)Cc1c(C(=O)N/N=C/c2ccccc2OCc2ccc(F)cc2)nnn1-c1nonc1N | inactive
COc1ccccc1C(=O)NCCC(=O)N(C)Cc1cccnc1 | inactive
COc1ccc(S(=O)(=O)N2CCC(C(=O)NCCC(=O)NCc3cccc(OC)c3)CC2)cc1 | inactive
CC(C)CNC(=O)C(=O)NCC(c1ccc2c(c1)OCO2)N1CCOCC1 (stereo unspecified) | inactive
Cc1cccc(Cn2cnc3c(N)c(C)c(C)cc32)c1 | inactive
Cc1nc2ccc(C(=O)O)cc2[nH]1 | inactive
CCCOc1ccc(F)cc1-c1cc(C(=O)NCc2ccc(F)cc2)[nH]n1 | 14.6 µM (active)
COc1ccc(NC(=O)N(C)C[C@@H]2OCc3cn(nn3)CCCC(=O)N([C@H](C)CO)C[C@H]2C)c(OC)c1 | inactive
Cc1cc(C)cc(OCC(=O)Nc2ccc(N3CCOCC3)cc2N2CCOCC2)c1 | 20.6 µM (active)
CC(=O)Nc1ccc(S(=O)(=O)NNC(=O)CCc2ccccc2)cc1 | inactive
COc1cc(NS(=O)(=O)c2ccc(NC(=O)c3ccc(S(=O)(=O)N4CCCCC4)cc3)cc2)ncn1 | inactive
CCCNC(=S)N1CCC(NC(=O)c2ccc(OC)cc2)CC1 | inactive
Cc1ccc(CNC(=O)CCNS(=O)(=O)c2ccc3c(c2)oc(=O)n3C)cc1 | inactive
O=C(/C=C/c1ccccc1[N+](=O)[O-])OC1CCCCC1=O (stereo unspecified) | inactive
Cc1cc(C)nc(Nc2n[nH]c(-c3ccccc3N)n2)n1 | inactive
COc1cc(CNCCSc2nnnn2C)ccc1OCc1ccc(Cl)cc1Cl | 16.4 µM (active)
COc1ccc(S(=O)(=O)NC(=O)C2(C)CCN2C(=O)COc2ccc(Cl)cc2)cc1 (stereo unspecified) | inactive

SMILES | Potency
COc1ccccc1CNC(=O)C1CCN(S(=O)(=O)c2ccc3c(c2)OCCO3)CC1 | inactive
Cn1c(=O)c2sccc2n2c(CCC(=O)NCc3ccccc3Cl)nnc12 | inactive
CC(=O)Oc1ccc2c(c1)C(=O)c1ccccc1C2=O | inactive
COc1cc(F)c(C2=CC(=O)CC(C)(C)C2)cc1F | inactive
Cc1nn(-c2ccc(N3CCCCC3)nn2)c(C)c1CCC(=O)NCc1ccccc1F | inactive
C=CCNC(=O)c1cc(-c2ccccc2O)on1 | inactive
C/C(=N\NC(=O)CNc1cccc2ccccc12)c1ccc(Br)s1 | 11.6 µM (active)
N#Cc1cccc(CN2CCC(=O)N([C@H](CO)c3ccccc3)CC2)c1 | inactive
COc1ccc(C(=O)NC(=S)N2CCNC(=O)C2CC(=O)OC(C)C)cc1 (stereo unspecified) | inactive
Nc1ncnc2c1ncn2[C@@H]1O[C@H](CNC(=O)[C@H](N)Cc2cccnc2)[C@@H](O)[C@H]1O | inactive
Cc1ccc(-n2c3nc(=O)[nH]c(=O)c-3cc3c(Cl)cccc32)cc1 | 1.46 µM (active)
COC(=O)c1ccccc1NC(=O)C1CC(=O)N(c2ccc(OC)cc2)C1 (stereo unspecified) | inactive
c1ccc2cc3[nH]c(CN4CCCCC4)nc3cc2c1 | inactive
COc1nc(NC2CCCCC2)nc(N2CCCCCC2)n1 | 22.4 µM (active)
O=S(=O)(NCCc1ccc(F)cc1)c1cccc2cccnc12 | inactive
Cc1cccc[n+]1CC(=O)c1ccccc1 | inactive
CC(=O)N1CCCc2cc(S(=O)(=O)N3CCCC(C(=O)NCc4ccc(Cl)cc4)C3)ccc21 (stereo unspecified) | 18.4 µM (active)
C=C(Br)Cn1c(CCCC)nc2ccccc21 | 18.4 µM (active)
CCOC(=O)C(Cc1ccccc1)NC(=O)CCC(=O)c1ccc(OC)cc1 (stereo unspecified) | inactive
Cc1ccc(-c2nc(C#N)c(NCCCn3ccnc3)o2)cc1 | inactive
CSc1ncnc2c1ncn2CCCNCc1ccco1 | inactive
CCNC(=O)N1CCN(S(=O)(=O)c2ccc3c(c2)OCCCO3)CC1 | inactive

From PubChem BioAssay AID686979 (National Center for Advancing Translational Sciences (NCATS), 2013)
